Reference: PubChem BioAssay AID624330 (Southern Research Specialized Biocontainment Screening …, 2012)
Screen size: about 340,000 compounds; about 2,100 (0.62%) were called active.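 The calls were made as follows: active = first-screen hits whose inhibition reached a set limit at any dose in the follow-up dose series; inconclusive = inhibition above the set first-screen limit but never retested; inactive = the rest.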 The list is a sample of the results. Potency and affinity values are given separately.

molecular target: Rac GTPase-activating protein 1 (Homo sapiens) (UniProt Q9H0H5); assay: MgcRacGAP GTPase-activating activity inhibitors, confirmation, biochemical, ADP Hunter fluorescence, primary and confirmatory (AID 624330); settings: MgcRacGAP-stimulated Rac1 GTP hydrolysis, at 30 µM, stronger effect = higher value, GST-tagged Rac1 F28L mutant substrate;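 also: fluorescence reports GDP produced by GAP-driven GTP hydrolysis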
Sequence (Q9H0H5 whole entry, looked up): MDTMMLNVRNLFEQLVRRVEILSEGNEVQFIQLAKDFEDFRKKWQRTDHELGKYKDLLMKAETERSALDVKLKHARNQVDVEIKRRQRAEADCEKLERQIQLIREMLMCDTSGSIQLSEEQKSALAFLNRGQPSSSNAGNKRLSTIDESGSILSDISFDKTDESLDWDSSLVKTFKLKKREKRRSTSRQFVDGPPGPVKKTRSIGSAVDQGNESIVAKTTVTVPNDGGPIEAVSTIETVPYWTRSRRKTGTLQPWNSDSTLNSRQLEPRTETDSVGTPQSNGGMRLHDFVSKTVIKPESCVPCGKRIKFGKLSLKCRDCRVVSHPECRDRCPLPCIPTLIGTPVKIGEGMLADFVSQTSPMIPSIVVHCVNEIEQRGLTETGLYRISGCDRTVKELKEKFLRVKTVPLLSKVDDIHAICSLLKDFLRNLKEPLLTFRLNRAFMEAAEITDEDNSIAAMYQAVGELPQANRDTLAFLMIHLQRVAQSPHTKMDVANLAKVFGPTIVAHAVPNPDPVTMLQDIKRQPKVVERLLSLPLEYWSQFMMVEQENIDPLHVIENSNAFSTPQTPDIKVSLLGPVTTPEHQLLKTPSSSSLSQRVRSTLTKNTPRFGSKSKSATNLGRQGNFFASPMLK

inhibition, inactive:
CCOc1cc(/C=C(\C#N)C(=O)Nc2ccccc2C(=O)O)ccc1OC(=O)c1ccc(C)cc1 12.7%
CCOC(=O)C1=C(N)n2c(s/c(=C\c3cccnc3)c2=O)=C(C#N)C1c1cccnc1 (stereo not drawn) 9.67%
CCOc1ccc(NC(=O)CN2CC(c3ccccc3)CC2=O)cc1 (stereo not drawn) 1.86%
CSc1cc(N2CCOCC2)nc(-c2ccccc2Cl)n1 2.89%
CCN1C(=O)[C@H]2[C@@H](c3ccc(-c4ccc(F)cc4)c(OC)c3)N[C@@](Cc3ccccc3)(C(=O)OC)[C@H]2C1=O 0.02%
OC(CN1CCN(C(c2ccccc2)c2ccccc2)CC1)c1ccccc1 (stereo not drawn) 8.44%
O=C(NCc1cccc(Cl)c1)C1CCC(=O)N(CCCN2CCCC2=O)C1 (stereo not drawn) 10.9%
CN(C(=O)c1cccc(C#CC(C)(C)O)c1)C1CCCN(Cc2ccccc2F)C1 (stereo not drawn) -6.83%
O=C(CSc1ccccc1)N1CCN(c2ccccc2)CC1 10.2%
COc1ccc(N2CCN(C(=O)CSc3ccccc3)CC2)cc1 17.2%
Cc1cnc(CNC(=O)c2ccc3oc(C(C)C)nc3c2)[nH]1 -0.66%
Cc1cc(Cl)cc(Br)c1OCCCCn1cncn1 15.5%
Cc1cc(Cl)c(OCCCn2cncn2)c(Br)c1 13.1%
O=c1c2ccccc2nnn1-c1ccccc1[N+](=O)[O-] 10.5%
COc1cc(C(=S)N2CCCCC2)ccc1O 13.6%
COc1cc(C(=S)N2CCCC2)ccc1O 24.9%
O=C(OCc1ccccc1)N1CCC2CC1c1cc(N3CCNCC3)ccc12 (stereo not drawn) 10.7%
Cn1c(=O)[nH]c(=O)c2c1nc(N1CCCCCC1)n2Cc1cccc2ccccc12 12.6%
CCOC(=O)C(Cc1ccccc1)NC(C)=O (stereo not drawn) -0.49%
CC(=O)NC(Cc1ccccc1)C(C)=O (stereo not drawn) 8.26%
COc1cc(CCC(=O)Nc2nnc(-c3cccnc3)s2)cc(OC)c1OC 9%
O=C(O)c1cc(NCc2cccs2)ccc1N1CCOCC1 8.2%
COC(=O)c1cc(NCc2c(F)cccc2Cl)ccc1N1CCOCC1 23.3%
Clc1cc(NCc2cccs2)ccc1N1CCOCC1 14.1%
COC(=O)c1cc(NC(=O)c2cccs2)ccc1N1CCOCC1 8.25%
COc1ccccc1CNc1ccc(N2CCOCC2)c(C(=O)O)c1 11.4%
CCOC(=O)c1cc(NC(=O)c2cccs2)ccc1N1CCOCC1 10.9%
CC(C)[C@H](NC(=O)c1ccccc1)C(=O)OCC(=O)N1CC2(C)CC1CC(C)(C)C2 (stereo partly drawn) -5.69%
Cc1ccc(S(=O)(=O)N2CCN(c3nc(CN4CCCC4)nc4sc(C)c(C)c34)CC2)cc1 6.41%
CC(C)OC(=O)CSc1nnc(-c2ccc(Cl)cc2Cl)o1 9.06%
O=C1OCCC1=COCCCCCOC=C1CCOC1=O 3.03%
N#Cc1ccccc1NC(=O)CSc1n[nH]c(=O)n1C1CC1 -2.21%
COc1ccccc1CN1CCNC(=O)C1CC(=O)NCCc1cnccn1 (stereo not drawn) 4.17%
COc1ccccc1/C=N/NC(=O)C(C)Cn1cnc2ccccc21 (stereo not drawn) 2.07%
COc1cc(NC(c2ccccc2)c2ccccc2)cc(OC)c1OC 11%
COc1cc(C(=O)NC(c2ccccc2)c2ccccc2)cc(OC)c1C 2.28%
O=C(OCC(=O)N1CCN(S(=O)(=O)c2ccc(Cl)cc2)CC1)c1cccc(OC(F)F)c1 5.16%
O=C(c1ccc(O)c(Br)c1)c1cc(Br)ccc1O 4.27%
O=C(CCNC(=O)c1ccco1)Nc1ccccc1OC(F)F 5.22%
CCCC1=Nc2cc(C(=O)NCCCN3CCOCC3)ccc2Sc2ccccc21 10.2%
CCOc1ccc(NC(C)c2cc(Cl)ccc2O)cc1 (stereo not drawn) 15.5%
CC(Nc1ccc(Cl)cc1)c1cc(Cl)ccc1O (stereo not drawn) 7.06%
COC(=O)c1ccc(Nc2nc(-c3ccncc3)nc3ccccc23)cc1 4.52%
CCN1CCN(C(=O)C2CCN(C(=O)c3cc4sccc4n3CC)CC2)CC1 9.89%
CN1CCC(N2CCN(c3cccc(C(F)(F)F)c3)CC2)CC1 5.09%
Oc1ccc(N=Nc2cccc(C(F)(F)F)c2)cc1C=Nc1ccc(N2CCOCC2)cc1 9.72%
O=C(C1CCC1)N1CCN(c2cccc(C(F)(F)F)c2)CC1 0.34%
O=C(N/N=C/c1ccccc1O)c1cccc(C(F)(F)F)c1 -1.42%
FC(F)(F)c1cccc(N2Cc3ccccc3C2)c1 11.1%
FC(F)(F)c1cccc(CN2CCCCCC2)c1 26.2%
O=C(C1=C(O)C(=O)N(CCN2CCOCC2)C1c1ccccn1)c1cccs1 (stereo not drawn) 8.66%
COc1cc2c(cc1NC(=O)c1ccc(C)c([N+](=O)[O-])c1)oc1ccccc12 8.23%
CN(C)S(=O)(=O)c1ccc(C(=O)Nc2cccc(C(=O)O)c2)cc1 -1.04%
CCN(CC(=O)N1CCCCC1)S(=O)(=O)c1ccccc1 5.64%
CCOC(=O)C1CCN(C(=O)c2cccc(S(=O)(=O)N3CCc4ccccc43)c2)CC1 3.11%
CCCCNC(=O)C(CC)Sc1nc2sc(C(=O)OC)c(C)c2c(=O)n1N (stereo not drawn) 9.24%
CCCCOC(=O)c1nc(Cl)c(Cl)c(N)c1Cl -9.26%
O=C1C=C(Nc2cccc(O)c2)CC(c2ccco2)C1 (stereo not drawn) 9.63%
O=C1C=C(Nc2ccc(Cl)cc2)CC(c2ccco2)C1 (stereo not drawn) 5.91%
O=C(O)c1ccc(N=Nc2c(O)[nH]c3ccccc23)cc1 5.98%
Oc1[nH]c2ccccc2c1N=Nc1ccc(F)cc1 4.29%
CCN1CCN(S(=O)(=O)c2ccc(S(=O)(=O)NCC3CCCO3)cc2)CC1 (stereo not drawn) 1.86%
CCN1CCN(C(=O)NC2CCCCC2)CC1 30.1%
